About 2,700 (4%) of roughly 68,000 compounds showed an effect of 50% or more. The sample holds strong results, similar compounds and a random draw of the others, so the mix is not that of the screen.
system: Plasmodium berghei; test: Screen against P. berghei liver stage (PbLuc), transformed with Luciferase, at 2uM; assay type: functional, HepG2; conditions: tested at 2 uM

Row | SMILES | INHIBITION
1 | Cc1ccc(CN2CCC3(CCC3NS(=O)(=O)c3ccccc3)CC2)o1 (stereo unspecified) | 11.18%
2 | CCn1c(CN2CCCN(C(=O)OC)CC2)nc2c(F)cccc21 | 20.28%
3 | Cc1cnn(CC2CCCN2C(=O)c2ccc(-n3cccn3)nc2)c1 (stereo unspecified) | -26.85%
4 | O=C(NCC1CCCN1CCc1ccccc1)NCC1(O)CCC1 (stereo unspecified) | 57.34%
5 | O=C(CN1CCOC(CNc2cccnn2)C1)NCc1ccccn1 (stereo unspecified) | 33.12%
6 | Cc1nc(C)c(S(=O)(=O)NC(=O)c2ccsc2)s1 | 68.08%
7 | COC(=O)C(c1cc(F)ccc1F)N(C)C(=O)c1ccnc(C)n1 (stereo unspecified) | -12.91%
8 | COCCN(C)C[C@@H]1CN(C(=O)c2cccc(C(F)(F)F)c2)C[C@@H]1CO | -20.58%
9 | Cc1nc2n(n1)CC(NCc1cc(Cl)c3c(c1)OCCCO3)CC2 (stereo unspecified) | 3.86%
10 | CCc1noc(CN(CC)C(=O)CC2C(=O)NCCN2CC(C)(C)C)n1 (stereo unspecified) | 43.6%
11 | Cc1nc(C)c(C(=O)N2CCCc3c(F)cccc32)o1 | 54.77%
12 | CC(C)OCCCNC(=O)c1c(-n2cnnn2)sc2c1CCCC2 | 49.57%
13 | Cc1cc(C(=O)Nc2cc(C3CC3)n[nH]2)c2c(C)nn(C)c2n1 | 40.99%
14 | c1ccc(CNCC2Cn3nnc(-c4ccncc4)c3CO2)nc1 (stereo unspecified) | 2.87%
15 | CC[C@@]1(O)CCN(CCCOc2ccc(C(N)=O)cc2)C[C@H]1O | -15.75%
16 | CC(C)NC(=O)Nc1ccc(-c2nc3c([nH]2)CCNC3)cc1 | -35.22%
17 | CCCc1[nH]n(C)c(=N)c1-c1ccc2c(c1)OCO2 | 5.92%
18 | CN1CCc2cc(C(=O)N(C)C)c(NCC3CC3)nc2CC1 | 23.97%
19 | Cc1cc(NS(=O)(=O)c2ccc(Cl)s2)ccc1-n1cccc1C(=O)O | 31.15%
20 | NC(=O)CN1CCCN(C(=O)c2ccc(SC(F)F)cc2)CC1 | 2.31%
21 | Cc1cc(CC(=O)N2CCN(CC3CC3)[C@@H]3CS(=O)(=O)C[C@@H]32)ccc1F | -10.66%
22 | CN(c1ncc(S(N)(=O)=O)s1)C1CCC1 | 27.17%
23 | COCc1nnc(-c2cccc(C(=O)N(C)CC(C)(C)C)c2)o1 | 62.51%
24 | CNC(=O)c1ccc(S(=O)(=O)NCCc2ccccn2)cc1 | 24.15%
25 | Cc1ccsc1CN1C[C@@H]2CN(Cc3cccnc3)CCO[C@@H]2C1 | 4.26%
26 | Cc1ccccc1OCCC(=O)N1CCCC(n2cncn2)C1 (stereo unspecified) | 2.08%

Row | SMILES | INHIBITION
27 | CCOCCOC(C)C(=O)NCc1cn2cc(Br)ccc2n1 (stereo unspecified) | -4.1%
28 | CC(C)CN1CC[C@H](c2nnc(COc3ccc(F)cc3)o2)C1 | 10.65%
29 | O=C1CCC2(CCCN(C(=O)Cc3ccccc3)C2)N1 (stereo unspecified) | 60.05%
30 | CCC(CO)N(Cc1ccco1)Cc1c(C)nn(C)c1Cl (stereo unspecified) | -10.67%
31 | Cc1cccnc1CN1CCOC(Cc2cccc3ccccc23)C1 (stereo unspecified) | 31.05%
32 | CCCc1cc(C(=O)N[C@@H]2CC[C@@H](N3CCOCC3)[C@@H]2O)no1 | 4.06%
33 | Cc1cc(CN2CCC(CNC(=O)c3ccc4[nH]cnc4c3)C2)[nH]n1 (stereo unspecified) | -48.91%
34 | CCCc1nc(C)cc(N2Cc3cnn(CCO)c3C2)n1 | -18.52%
35 | Cc1ccc(NC2CCN(C(=O)CC3CCCO3)CC2)nn1 (stereo unspecified) | -3.38%
36 | CCc1ncc(C(=O)N2CCCCC2Cn2cccn2)s1 (stereo unspecified) | 63.95%
37 | Cc1cc(C)n(CC(C)CNC(=O)N(C)Cc2cc(C)on2)n1 (stereo unspecified) | 0.89%
38 | COC[C@@H]1CCC[C@@]12CN(Cc1ccco1)CCO2 | 18.4%
39 | COCC(=O)N1CC[C@]2(O)CCN(C(=O)CCc3ccsc3)C[C@@H]2C1 | -11.68%
40 | COC(=O)c1ccc(C2CC(=O)Nc3c2cnn3C)cc1 (stereo unspecified) | 13.95%
41 | O=C1N(CC2CC2)CCC12CCN(c1ncccn1)CC2 | 8.37%
42 | O=C(Cc1n[nH]c2ccccc12)N1CCCC1Cn1cccn1 (stereo unspecified) | -36.73%
43 | COc1ccc(CNCC2CCN(CC(C)O)CC2)c2ccccc12 (stereo unspecified) | 7.54%
44 | Cc1ccoc1C1=NNC(=CN2CCn3c(nnc3C(C)C)C2)O1 | 83.22%
45 | O=C(CC1CCCC1)NCCNCc1cccc2c1OCCO2 | 30.57%
46 | O=C1CCCc2[nH]c(=O)c(C(=O)N(CC3CCCCC3)C3CC3)cc21 | 67.44%
47 | Cc1nc(=O)c(CC(=O)N2C[C@H]3CC[C@@H](C2)N(CC2CCC2)C3)c(C)[nH]1 | 25.47%
48 | Cc1ccc(N2CCCC(NCCS(C)(=O)=O)C2)nn1 (stereo unspecified) | 52.6%
49 | CC(C)C1CN(C(=O)c2ccc3nccnc3c2)CCS1 (stereo unspecified) | 43.29%
50 | CC(C)(C)c1cc(C[C@H]2CNCC[C@H]2CC(=O)N2CCCCC2)no1 | -13.88%
51 | COCCN1CCC12CCN(c1ncccn1)C2 (stereo unspecified) | 30.96%
52 | COCCN1CCO[C@@H]2CN(C(=O)Cc3ccc(F)cc3)CC[C@@H]2C1 | 3.72%

Row | SMILES | INHIBITION
53 | c1cnnc(N2CCCC2CNCc2cccs2)c1 (stereo unspecified) | 23.86%
54 | CCn1cnnc1CNC(=O)N1CCC(C)CC1 | 56.4%
55 | CN(CC(=O)N(CCC#N)c1ccccc1)C1CCc2ccccc21 (stereo unspecified) | -25.33%
56 | CCc1nccn1C1CCCN(C(=O)c2ccn(-c3ccccc3)n2)C1 (stereo unspecified) | 6.54%
57 | CN(C)c1ccc(NC(=O)NCc2cccnc2N(C)C)cn1 | 1.63%
58 | CN(CC(=O)Nc1ccccc1)C(=O)CN(C)c1ccc(Cl)cn1 | -35.22%
59 | Cc1noc(CNc2cccc(C(=O)N3CCCC(O)C3)c2)n1 (stereo unspecified) | 60.9%
60 | Cc1nc(C)c(CC(=O)NCc2cccnc2OC2CCCC2)c(=O)[nH]1 | -10.1%
61 | Cc1cnc(CN(C)C2CCN(Cc3ccc(Cl)s3)C2)o1 (stereo unspecified) | -39.39%
62 | CC(C)NCC1(O)CCCN(CCC2CCCCC2)C1=O (stereo unspecified) | 25.35%
63 | Cc1nnc(N2CC[C@H]3C[C@H](C(=O)N(C)C)O[C@@H]3C2)s1 | 4.42%
64 | Cn1cc(C(=O)O)c(-c2ccc(F)cc2F)n1 | 31.51%
65 | Cc1cnc(CN(C)CC2CCCN2c2cccnn2)cn1 (stereo unspecified) | 47.72%
66 | CC(=O)c1cc(C(=O)NC2(c3ccccc3)CCC2)n(C)c1 | 10.43%
67 | O=C([C@@H]1CCCO1)N1CCOCC2(CCN(Cc3cccnc3)C2)C1 (stereo partly specified) | -31.3%
68 | COc1ccccc1C(=O)N1Cc2cc(C)ccc2OCC1CN(C)C (stereo unspecified) | -71.28%
69 | CCC(CNC(=O)c1nc(=O)[nH][nH]1)Oc1cccc(F)c1 (stereo unspecified) | 6.92%
70 | Cc1ncc2c(n1)CN(CC(=O)Nc1c(C)nn(C)c1C)CC2 | 64.16%
71 | CCCN1C[C@H](NC(=O)c2cc(C)no2)[C@@H](c2ccc(OC)cc2)C1 | 18.22%
72 | CC(C)Oc1ccc(C(=O)N2CC[C@H](O)[C@@H](n3ccnc3)CC2)cc1 | 52.69%
73 | CN1CCN(CCc2ncnn2-c2ccc3c(c2)OCO3)CC1 | 65.76%
74 | CCc1csc(C2CCCN(C(=O)c3c[nH]c(C)n3)C2)n1 (stereo unspecified) | 33.91%
75 | Cc1cnn(CCNCc2ccc(OCc3cccnc3)cc2)c1 | 88.86%
76 | CN(Cc1nnc(-c2ccco2)o1)C(C(N)=O)c1cccc(F)c1 (stereo unspecified) | 5.64%
77 | COCCN(CCOC)c1ncccc1I | 38.1%
78 | CNS(=O)(=O)CCCN1CCCN(Cc2ccccc2)CC1C (stereo unspecified) | 32.03%

Row | SMILES | INHIBITION
79 | COc1ccc([C@@H]2CN(Cc3ccncc3)C[C@H]2c2cc[nH]n2)cc1 | -128.75%
80 | CCC(C)NC(=O)c1cccc(CNCc2csc(C(C)C)n2)c1 (stereo unspecified) | -21.15%
81 | Cc1nc(CN2CCCC(NCc3sccc3C)C2)no1 (stereo unspecified) | 51.94%
82 | Cc1nc(N2CCN(C(=O)c3ccsc3)CC2)c2cnn(C)c2n1 | 42.11%
83 | N[C@H]1CN(Cc2cnc(N3CCCC3)nc2)C[C@@H]1C1CC1 | 22.18%
84 | CCCc1cc(CN(C)C2CC(C)(C)NC(C)(C)C2)n[nH]1 | 62.51%
85 | CCC1CN(C(=O)c2csc3nc(-c4ccc(Cl)cc4)cn23)CCN1 (stereo unspecified) | 22.83%
86 | COc1ccccc1-n1cc(C(=O)NCCCn2ccnn2)cn1 | 32.73%
87 | Cc1occc1C(=O)N1Cc2nccn2CC(CN2CCOCC2)C1 (stereo unspecified) | 25.86%
88 | O=C(c1cccc(-n2cccn2)c1)N1CCOC(CCO)C1 (stereo unspecified) | 62.51%
89 | CN(CC(=O)Nc1ccncc1)CC1CCCN1c1cccnn1 (stereo unspecified) | -22.08%
90 | Cc1cc(C)n(CC2(CNC(=O)C(c3ccc(F)cc3)N(C)C)CC2)n1 (stereo unspecified) | -4.04%
91 | O=C(NCC1CCCCO1)c1ccc(-c2ccco2)[nH]c1=O (stereo unspecified) | 38.67%
92 | Cc1nn(C(C)C)c(C)c1CN1CCN(C2CCCCC2)C(=O)C1 | -22.72%
93 | CCn1ccnc1CN1CCCN(C(=O)COC2CCCCC2)CC1 | -2.87%
94 | CCN1CCCC(O)(CNCc2ccc3c(c2)OCO3)C1 (stereo unspecified) | 35.84%
95 | CC(C)CC(=O)N1CC[C@H]2N(C)CC[C@@]2(C(=O)Nc2ccccc2)CC1 | 11.87%
96 | CSC1(CNC(=O)NC(C)c2ccc(F)c(F)c2)CCOCC1 (stereo unspecified) | -90.61%
97 | CC(C(=O)NCc1ccc(N2CCNC(=O)C2)cc1)c1cccs1 (stereo unspecified) | -25.44%
98 | CCCS(=O)(=O)N1CCC2(CCCN(Cc3cccc(F)c3F)C2=O)C1 (stereo unspecified) | 50.59%
99 | Cc1noc(C)c1CCC(=O)N1CCCCC1CNS(C)(=O)=O (stereo unspecified) | -3.46%
100 | CCn1nccc1CN(C)C(=O)Cn1nc(C)cc1C | -47.19%
101 | O=C(c1cnc(-c2cccs2)s1)N1CCCC(n2ccnc2)C1 (stereo unspecified) | 64.16%

Reference: ChEMBL document CHEMBL4513216, “Probing the Open Global Health Chemical Diversity Library for Multistage-Active Starting Points for Next-Generation Antimalarials” (ACS Infect Dis, 2020)
